Sampled rows, rich in hits. Any-hit rate of the full collection: about 2.8%.
SMARCA2 activ = increases SMARCA2 function in MMTV reporter cells | MG213 cells, MMTV-luciferase reporter, dexamethasone, overnight | activation, % at 9.1 µM | actives 1% (n = 370,000) | AID 652017; in the data active = activation above about 7.8%
MsrA inh = inhibits bovine methionine sulfoxide reductase A | purified bovine MsrA, absorbance read-out | inhibition, % at 15.5 µM | actives 0.75% (n = 360,000) | AID 651718
proKLK7 act = activators of human kallikrein-7 zymogen. purified proKLK7, EDANS-DABCYL substrate fluorescence; 100% is mature enzyme control, 0% vehicle. actives 0.9% (n = 370,000). activation, % at 7 µM;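 active = activation above the mean of all tested compounds plus 3 SD, computed per campaign excluding outliers beyond control limits, cut at about 13% in these data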
Target sequence (P49862 whole entry, looked up): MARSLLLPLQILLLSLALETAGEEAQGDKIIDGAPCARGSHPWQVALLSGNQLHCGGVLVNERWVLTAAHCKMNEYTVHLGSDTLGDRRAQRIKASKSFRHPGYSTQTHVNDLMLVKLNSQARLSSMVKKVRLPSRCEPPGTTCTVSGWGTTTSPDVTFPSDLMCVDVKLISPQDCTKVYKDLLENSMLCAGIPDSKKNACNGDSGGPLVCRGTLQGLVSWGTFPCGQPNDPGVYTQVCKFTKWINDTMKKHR
bovine MsrA act = activators of bovine methionine sulfoxide reductase A. purified bovine MsrA, absorbance read-out. activation, % at 10.6 µM. actives 0.3% (n = 360,000). AID 602163; in the data active = activation above about 7.5%
MsrA inh confirm = bovine MsrA inhibition, confirmed. purified bovine MsrA, absorbance read-out. shares compounds with MsrA inh. inhibition, % at 15.5 µM. actives 41% (n = 2,300). AID 651822;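 also: coupled to thioredoxin reductase with NADPH and selenocystamine and DMSO as substrate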
Large screens that a line does not name were inactive (follow-up assays come after a bar, where shown). Rule as the data show it, unless noted: active = inhibition above about 4.5%; inactive = the rest.

CCc1nc2c(OCC=C(C)C)cccn2c1N(C)C(=O)c1ccc(OC)cc1	none
Nc1nc(N)c2sc3nc(C(F)(F)F)cc(C(F)(F)F)c3c2n1	MsrA inh 7.5 | MsrA inh confirm inactive
CCC(=O)N/N=C/c1ccc(-c2ccc(Cl)cc2)o1	MsrA inh 4.8 | MsrA inh confirm inactive
O=C(Nc1ccc(C(=O)O)cc1)/C(=C\c1ccco1)NC(=O)c1ccc(Br)cc1	MsrA inh 5.1 | MsrA inh confirm inactive
N#C/C(=C(/O)CSc1ccccc1C(=O)O)c1nc2ccccc2s1	MsrA inh 7.1 | MsrA inh confirm 7.1
Cc1ccc2nc3c(cc(C(=O)NC4CCCC4)c(=N)n3C3CCCCC3)c(=O)n2c1	none
Cc1ccc(S(=O)(=O)N(C)C[C@H]2Oc3cc(C#Cc4ccccc4)ccc3S(=O)(=O)N([C@H](C)CO)C[C@@H]2C)cc1	none
CC1(CC(=O)N/N=C/c2cc(Br)c(O)cc2O)OCCO1	MsrA inh 6.1 | MsrA inh confirm 5.3
COc1ccc(CN(C2CCCC2)S(=O)(=O)c2cc(Br)ccc2Br)c(OC)c1	none (no result: bovine MsrA act)
CCn1cc(/C=C(\NC(=O)c2cc(OC)c(OC)c(OC)c2)C(=O)N2CCOCC2)c2ccccc21	none
C/C(=N\Nc1ccc(S(N)(=O)=O)cc1[N+](=O)[O-])c1ccccc1O	MsrA inh 9.9 | MsrA inh confirm 4.7
COc1ccc(NC(=O)CSc2nc3ccccc3n2-c2ccccc2)c([N+](=O)[O-])c1	none
Cn1cc(C(=O)N/N=C/C(Br)=C/c2ccccc2)ccc1=O	MsrA inh 6.7 | MsrA inh confirm 5.7
N#Cc1cc([N+](=O)[O-])ccc1N1CCCC1	MsrA inh 10.8 | MsrA inh confirm 5.0
CCCCOCCCNC(=O)C[C@@H]1C[C@@]2(C(=O)OC)CC(C)(C)CC=C2N(Cc2ccco2)C1=O	none (no result: bovine MsrA act)
Cc1nn(CCC#N)c(NC(=O)c2ccc(Cl)cc2)c1P(=O)(Nc1ccc([N+](=O)[O-])cc1)N1CCOCC1 (configuration not stated)	none
COCCN1C(=O)C2=C(C1=O)C1N(C)c3ccccc3[C@@]13C[C@@H](CO)N(S(=O)(=O)c1ccc(OC)cc1)C3=N2 (some centres not stated)	none (no result: MsrA inh, bovine MsrA act)
CCc1cc(=O)oc2cc(C)c(CN3CCCCC3)c(O)c12	none
COc1cc(/C=N/NC(=S)NCCN2CCOCC2)cc(OC)c1O	MsrA inh 5.2 | MsrA inh confirm 5.7
Cc1ccccc1C(=O)NCCCc1ccccc1	none
COc1ccc(/C=C(\NC(=O)c2ccco2)C(=O)Nc2ccc(C(C)=O)cc2)cc1	MsrA inh 5.4 | MsrA inh confirm 6.2
CN(C)c1ccc(/C=N/NC(=O)c2ccco2)cc1	MsrA inh 4.7 | MsrA inh confirm 5.1
CC(C)(C)C(=O)OC12CCCN(C1)/C(=C/c1ccc(Cl)cc1)C2 (configuration not stated)	none (no result: MsrA inh, bovine MsrA act)
Cn1c(O)c(N=NC(=O)CNC(=O)c2cccnc2)c2ccccc21	MsrA inh 4.7 | MsrA inh confirm inactive
O=C(CSCc1ccccc1Cl)Nc1ccc2c(c1)OCCO2	none
COc1cc(/C=N/NC(=O)C(Cc2c[nH]c3ccccc23)NC(=O)OCc2ccccc2)cc([N+](=O)[O-])c1O (configuration not stated)	MsrA inh 5.8 | MsrA inh confirm 5.2
COc1ccc(-c2csc(/C(C#N)=C/Nc3ccc4c(c3)OCCO4)n2)cc1	none
CCOc1ccc(N(C)S(=O)(=O)c2cc(-c3cc(C)no3)ccc2CC)cc1	MsrA inh 15 | MsrA inh confirm 15
C/C(=N\Nc1cccc(C(=O)O)c1)c1cc2ccccc2o1	MsrA inh 5.5 | MsrA inh confirm inactive
COC(=O)C1=C(C)N(Cc2ccccc2C(F)(F)F)C(=NCc2cccc(C(F)(F)F)c2)NC1c1cccc(Cl)c1 (configuration not stated)	none (no result: bovine MsrA act)
COc1ccc(S[C@]2(C(=O)N3CCN(c4ncccn4)CC3)CC(=O)N[C@@H]2c2ccc(OC)cc2)cc1	none (no result: MsrA inh, bovine MsrA act)
Oc1ccc(/C=N\Nc2nncc(-c3ccccc3)n2)cc1	MsrA inh 5.8 | MsrA inh confirm inactive
O=C1NC[C@@H](CCCCN2C[C@H](Cc3ccc(O)cc3)N(CCC3CCCCC3)C(=O)C2=O)N(CCc2ccc(O)cc2)C1=O	none
COc1c2ccoc2nc2c(OC)c(O)ccc12	none
CCOC(=O)N/N=C\C=C\c1ccc2c(c1)OCO2	MsrA inh 7.3 | MsrA inh confirm 4.7
COc1cccc(/C=C2\SC(N3CCC(C)CC3)=NC2=O)c1OC	MsrA inh 5.9 | MsrA inh confirm inactive
O=C(/C(C=Nc1ccc(Br)cc1)=C(/O)c1ccco1)C(F)(F)F	MsrA inh 4.8 | MsrA inh confirm inactive
Cn1cnc2cc(NC(=O)c3ccco3)ccc21	none
Cc1c(NC(=S)N/N=C/C=C/c2ccc([N+](=O)[O-])cc2)c(=O)n(-c2ccccc2)n1C	MsrA inh 9.8 | MsrA inh confirm 4.9
Cc1cc(O)c2c(c1)C(=O)c1cccc(O)c1C2=O	none (no result: bovine MsrA act)
COc1cc(C)c(/C=C/C(C)=C/C=C/C(C)=C/C(=O)O)c(C)c1C	MsrA inh 4.7 | MsrA inh confirm inactive
Cc1c(C(=O)N2CCOCC2)sc(NC(=O)c2ccc3c(c2)OCO3)c1C#N	MsrA inh 5.0 | MsrA inh confirm inactive
S=C(NCCN1CCOCC1)N/N=C/c1ccccc1	none
NC(=O)c1c(N)[nH]c(C(=O)c2ccccc2)c1-c1ccc2c(c1)OCO2	none (no result: bovine MsrA act)
Cc1ccc(/C(N)=N/OC(=O)c2cccs2)cc1	none
COC(=O)C1CN(C2CC2)CCS(=O)(=O)N1Cc1cn(Cc2ccc(Cl)cc2)nn1 (configuration not stated)	none (no result: MsrA inh, bovine MsrA act)
CN(C(=O)c1ccccc1)C(=O)c1ccccc1	none
N#C/C(=C\c1cccs1)C(=O)NCc1cccnc1	MsrA inh 5.5 | MsrA inh confirm inactive
COC(=O)C[C@@H]1CC[C@@H](NS(=O)(=O)c2cccc(OC)c2)[C@@H](CO)O1	none (no result: bovine MsrA act)
C=CCn1c(O)c(N=NC(=S)Nc2ccc(OC)cc2)c2ccccc21	none
CCc1nc(Nc2ccncc2)c2oc3ccccc3c2n1	MsrA inh 4.7 | MsrA inh confirm inactive
COc1ccc(/C=C/C(=O)C2(O)CCCCC2)cc1	MsrA inh 5.2 | MsrA inh confirm inactive
CC(C)[C@@H](C)/C=C/[C@@H](C)[C@H]1CC[C@@H]2[C@]1(C)CCC1[C@]23C=C[C@]2(C[C@@H](O)CC[C@]12C)N(c1ccc(Br)cn1)O3 (some centres not stated)	none (no result: bovine MsrA act)
COc1ccc(CN2CCN(c3cc(C)nc4c5c(C)cc(C)nc5nn34)CC2)cc1F	none
COc1ccc(/C=N/NC(=S)Nc2c(C)n(C)n(-c3ccccc3)c2=O)cc1OC	MsrA inh 5.2 | MsrA inh confirm inactive
Fc1ccc(-c2n[nH]c(=S)n2/N=C/c2c[nH]c3ccccc23)cc1	MsrA inh 5.3 | MsrA inh confirm inactive
CCN(CC)S(=O)(=O)c1ccc(-c2cn3ccccc3n2)cc1	none
CCCNC(=O)CCn1c(=S)oc2ccccc21	none
CN(C)c1ccc(/C=N/NC(=O)c2ccn(C)n2)cc1	MsrA inh 6.3 | MsrA inh confirm inactive
CCCCOC(=O)C1CN(c2ccccc2)N=C1C(=O)OCC (configuration not stated)	MsrA inh 53 | MsrA inh confirm inactive
Oc1[nH]c2ccccc2c1C1=NCCCC1	MsrA inh 4.9 | MsrA inh confirm inactive
